# Pf apPOL inh: Pf-apPOL DNA polymerase inhibition; AID 1794808; hit rate 0.25% among 210,000; Recombinant Pf-apPOL, molecular beacon fluorescence, 1.5 h; inhibition, % at 10 µM
# mHTT-CaM PPI inh: mHTT-calmodulin interaction abrogation | AlphaScreen His-mHTT/GST-CaM binding, luminescence | P42858 | inhibition, % at 15 µM | hit rate 3.6% among 190,000 | AID 1671202;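 note: 0% = both proteins with DMSO and 100% = one protein alone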
# * = called active by the depositor; . = not tested or not shown. A selection: hits, their analogues and other compounds. The true share with any hit is near 3.5%. Cut-off read from the data, not from the text of the source: active = inhibition above about 50%; inactive = the rest.
SMILES,Pf apPOL inh,mHTT-CaM PPI inh
CCc1cc2c(=O)c(-c3ccc4c(c3)OCCO4)coc2cc1OC(=O)c1ccccc1OC,-1.8,13.6
Cc1ccc(-n2nc3c(c2NC(=O)c2ccco2)CSC3)cc1,-3.8,33.0
COc1ccc(C=Cc2nc(-c3cccc(-c4ccn[nH]4)c3)no2)cc1,-1.3,11.2
COc1cc(OC)cc(-c2nc3n(n2)C(c2ccccc2)C2=C(CCCC2=O)N3)c1 (stereo unspecified),2.2,22.8
CC(=O)N1CCc2cc(N3CC(C(=O)NCc4ccco4)CC3=O)ccc21 (stereo unspecified),-1.6,1.5
CCN(CC)S(=O)(=O)c1ccc(-c2csc(=Nc3ccc(F)cc3)n2CCCO)cc1,-2.0,51.0*
COc1ccccc1-c1noc(C2CCCN2C(=O)CCc2ccccc2)n1 (stereo unspecified),-4.5,13.6
O=C(NCC(c1cccnc1)N1CCN(Cc2ccccc2)CC1)NC1CCCCC1 (stereo unspecified),-5.6,-2.7
CCOc1ccc(N2C(=O)CC(NCc3ccc(F)cc3)C2=O)cc1 (stereo unspecified),-0.7,-11.9
COc1ccc(C=C2C(=O)OC(C)(C(C)(C)C)OC2=O)cc1 (stereo unspecified),-5.9,8.0
COc1cc(C=C2Oc3c(ccc4c3CN(Cc3ccccn3)CO4)C2=O)cc(OC)c1OC,-35.9,100.3*
O=C(Cc1ccccc1)Nc1cccc(NC(=O)Cc2ccccc2)n1,64.6*,-4.3
COc1ccc(NC(=O)CC2(C)NN=C(c3ccccc3)S2)c(OC)c1 (stereo unspecified),-25.1,73.0*
Cn1c(=N)n(CC(O)c2ccc(Cl)c(Cl)c2)c2ccccc21 (stereo unspecified),-5.4,3.0
COc1cc([N+](=O)[O-])ccc1NC(=O)COc1ccc(Br)cc1Cl,-3.3,-1.1
COc1ccc(-c2ccoc2)cc1[C@H]1[C@H]2C=CC[C@@H](C)[C@@H]2C(=O)N1Cc1ccccc1,-0.2,86.1*
COc1ccccc1CNC(=O)C1CCN(S(=O)(=O)N2CCCC2)CC1,-13.0,-3.0
CC(=O)c1cnc(Nc2ccc(F)cc2F)c2ccccc12,-0.1,-36.0
Oc1oc(-c2ccc(Cl)cc2)nc1C=Nc1ccc(Cl)cn1,61.8*,-1.0
C=CCc1ccccc1OCC(O)CN1CCN(c2cccc(Cl)c2)CC1 (stereo unspecified),-1.5,99.1*
COc1ccc(CCNc2ccc(C)cc2)cc1,-4.4,70.6*
Cc1ccc(NC(=O)c2ccc(NCCN)c([N+](=O)[O-])c2)cc1Cl,-0.3,53.8*
O=C(Nc1cc([N+](=O)[O-])ccc1C(=O)Nc1cccnc1)c1ccccc1,-1.1,4.0
CCN(CC)c1ccc(C2Oc3nc(SC)nnc3-c3ccccc3N2C(C)=O)c(OC)c1 (stereo unspecified),-10.4,59.0*
COc1ccc(C2C3=C(CCCC3=O)Nc3nc(-c4ccc(N(C)C)cc4)nn32)cc1OC (stereo unspecified),1.6,80.3*
SMILES,Pf apPOL inh,mHTT-CaM PPI inh
Cc1c(O)ccc2c(CN3CCC(Cc4ccccc4)CC3)cc(=O)oc12,-8.4,9.0
CC12CC3CC(C)(C1)CC(C(=O)NCc1ccccn1)(C3)C2,-6.8,3.2
O=C(CNCCN1CCOCC1)Nc1sc2c(c1C(=O)Nc1ccccc1)CCC2,-1.4,88.9*
COc1ccc(OC)c(CN2CCc3nc(N4CCC(C)CC4)ncc3C2)c1,-1.6,51.6*
CN(C)n1cccc1C=C(C#N)S(=O)(=O)c1cccc(Cl)c1,5.3,.
Cc1ccc(C2CC(c3ccc(C)c(C)c3)=NN2C(=O)CN(C)C(=O)C2CC2)cc1 (stereo unspecified),2.2,6.4
Cc1ccc(C(=O)Nc2ccc(N3CCOCC3)cc2)cc1C,3.0,10.9
Cc1ccn(-c2ccc(C(=O)Nc3ccccc3)cn2)n1,5.5,-1.0
CCOc1ccc(N2CC(c3nnc(NC(=O)C4CCCCC4)o3)CC2=O)cc1 (stereo unspecified),-2.9,-3.5
O=C(CCn1ccc(=O)[nH]c1=O)N1CCN(C(=O)C2CC2c2ccccc2)CC1 (stereo unspecified),-4.3,-5.2
CC1CCC(NCCN2CCCCC2)CC1 (stereo unspecified),-0.3,1.8
COCCNC(=O)c1cn2c(n1)CCC(c1cccc(C)c1)C2 (stereo unspecified),-4.5,-1.5
CC(C)(C)CC(C)(C)c1ccc(OCC(O)C[N+](C)(C)C)cc1 (stereo unspecified),-1.4,27.8
Cc1ccnc(OCC(=O)Nc2ccncc2)n1,-1.9,-16.7
O=C1C2N=NN(c3ccc(F)cc3)C2C(=O)N1c1ccc(F)cc1 (stereo unspecified),-0.3,-3.6
CCOc1ccc(OCC)c(N2C(=O)CCC2(C)C(=O)NCCOC)c1 (stereo unspecified),2.0,2.2
COc1cc(/C=C2\SC(=O)N(c3ccccc3)C2=O)cc(Br)c1O,-6.2,8.0
O=C(O)COc1ccc2c(c1)OC(=Cc1ccc(F)cc1)C2=O,-2.0,-2.5
